Bioassay records: PubChem, National Center for Advancing Translational Sciences (NCATS)
GLS inhibitor: glutaminase GLS (human) inhibition. O94925. AID 624170. hit rate 0.21% among 410,000. GLS enzymatic activity, qHTS titration. Potency, µM (titrated, usually from 45.5 µM), for inactives: at the highest dose activity change, negative = inhibition, hits mostly inhibitors; further: on the % scale 0 is the no-effect control and ±100 the full control effect
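hKGA in 45 mM KH2PO4 pH 8.2, 0.02% Tween-20 with pin-transferred compounds; 1 mM L-glutamine (stock) plus glutamate oxidase/HRP/Amplex Red coupling added. Fluorescence read initially and after 30 min at RT.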
HP1b binding inh: blocks HP1-beta chromodomain binding to methylated histone tails; Potency, µM (doses to about 114 µM), inactives show at the top dose activity change, negative = inhibition, hits mostly inhibitors; P83916; hit rate 0.56% among 390,000; AlphaScreen HP1-beta / biotin-H3K9me3 peptide binding; further: nearly all actives have a fitted effect of over 70% in size
Target sequence (P83916 whole entry, looked up): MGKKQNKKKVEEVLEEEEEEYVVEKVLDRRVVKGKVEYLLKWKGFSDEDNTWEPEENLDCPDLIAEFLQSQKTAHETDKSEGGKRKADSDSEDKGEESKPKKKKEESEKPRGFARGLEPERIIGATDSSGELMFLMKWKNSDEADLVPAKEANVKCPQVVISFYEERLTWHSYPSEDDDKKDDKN
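AlphaScreen: HP1-beta (50 nM) preformed 30 min with biotin-H3(1-18)K9me3 peptide (50 nM) in PBS pH 7.4, 0.01% Tween-20. Compound added for 30 min at RT, then streptavidin donor/nickel chelate acceptor beads (10 ug/mL) for 30 min.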
G9a inh: inhibitors of human histone lysine methyltransferase G9a; Q96KQ7; G9a H3K9 monomethylation, AlphaScreen, 2 h; Potency, µM (titrated, usually from 102 µM), for inactives: top-dose activity, negative = inhibition, actives largely listed as inhibitors; hit rate 8.8% among 350,000; further: on the % scale 0 is the no-effect control and ±100 the full control effect; nearly all actives have a fitted effect of over 75% in size
Target sequence (Q96KQ7 913-1193 limits assumed): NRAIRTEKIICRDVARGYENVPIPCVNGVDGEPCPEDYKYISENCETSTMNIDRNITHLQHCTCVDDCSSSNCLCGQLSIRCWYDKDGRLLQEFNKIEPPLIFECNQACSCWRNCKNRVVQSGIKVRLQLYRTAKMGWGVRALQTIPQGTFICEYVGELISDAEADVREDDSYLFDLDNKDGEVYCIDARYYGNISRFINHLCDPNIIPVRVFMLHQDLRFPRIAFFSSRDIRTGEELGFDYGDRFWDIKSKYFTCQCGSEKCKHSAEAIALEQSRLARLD
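AlphaScreen detection with an anti-monomethyl H3K9 antibody quantified product after a 2 h room-temperature reaction containing 500 nM biotinylated H3K9 peptide, 20 µM SAM and 20 nM enzyme, which had been preincubated 15 min with compound.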
BAZ2B inh: BAZ2B (human) inhibition; AlphaScreen BAZ2B-H3K14Ac peptide displacement; Potency, µM (doses to about 114 µM), inactives show at the highest dose activity change, negative = inhibition, actives largely listed as inhibitors; hit rate 4.4% among 360,000; AID 504333; further: on the % scale 0 is the no-effect control and ±100 the full control effect; nearly all actives have a fitted effect of over 60% in size
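AlphaScreen displacement of biotin-H3(5-23)K14Ac peptide (50 nM final) from BAZ2B (50 nM final) in PBS pH 7.4, 0.01% Tween-20; complex preformed 30 min RT, then compounds (top 110 uM) 30 min RT, beads 20 min dark.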
JMJD2A Tudor inh: blocks the human JMJD2A Tudor domain; AlphaScreen JMJD2A-Tudor / H3K4me3 peptide binding; Potency, µM (highest dose often 114 µM), for the others: at the highest dose activity change, negative = inhibition, hits mostly inhibitors; hit rate 4.4% among 390,000; AID 504339; further: on the % scale 0 is the no-effect control and ±100 the full control effect; nearly all actives have a fitted effect of over 50% in size
Active calls of the source: *; ? = inconclusive; nt = not tested or not shown; ! = not active in a repeat; [ ] = another dose, or the depositor's remark. Only some compounds are listed: those with a hit (about 10% of all), similar ones and a draw of the others. The call rests on the fitted dose curve; in most records, active means well fitted curve in the direction sought with a large enough effect; inconclusive means small, poorly fitted or top-dose-only effect, or another doubt; inactive means no such curve, though single readings can be large; an effect the other way counts as inactive or inconclusive. Potency means the concentration at half of the fitted maximal effect.

SMILES	GLS inhibitor	HP1b binding inh	G9a inh	BAZ2B inh	JMJD2A Tudor inh
COC(=O)Cc1ccc(NC(=O)c2ccc3c(c2)C(=O)N(Cc2ccco2)C3=O)cc1	-2%	30%	nt	-2%	-3%
CC/C(C)=N/Nc1nc2c(c(=O)[nH]c(=O)n2C)n1CCc1ccccc1	4%	-4%	56µM*	-19%	-24%
Cc1ccc(N(CC(=O)Nc2cc(C)ccc2C)S(=O)(=O)c2c(C)noc2C)cc1	0%	35%	1%[59 µM]	nt	-3%
CCN(CCCNC(=O)C1CCN(S(=O)(=O)c2c(C)[nH]c(=O)[nH]c2=O)CC1)c1cccc(C)c1	-5%	33%	50µM*	-8%	-15%
CC(=O)C1=C(O)C(=O)N(c2ccc(C(=O)O)cc2)C1c1ccccc1 (stereo unspecified)	2%	9%	45µM*	?	32µM*
Cc1ccc(C2=CC(c3c(F)cccc3Cl)n3ncnc3N2)cc1C (stereo unspecified)	12%	-5%	-3%[59 µM]	?	-35%
CCC1=Nc2cc(C(=O)N3CCCCC3)ccc2Sc2ccc(C)cc21	-14%	0%	?	-32%	?
CCCSc1nsc(NC(=O)C(c2ccccc2)c2ccccc2)n1	?	73%	?	-1%	28%
Cc1ccc(/C(O)=C2/C(=O)C(=O)N(CCN3CCOCC3)C2c2cccnc2)cc1 (stereo unspecified)	2%	46%	?	10%	89µM*
O=C(Nc1nnc(CSCc2ccccc2F)s1)c1cccc([N+](=O)[O-])c1	20%	32%	18%[59 µM]	9%	-20%
O=[N+]([O-])c1ccccc1/C=C\C=N\N1CCN(c2ccccc2)CC1	12%	?	11µM*	4µM*	10µM*
O=C(/C=C/Nc1ccc(Nc2ccccc2)cc1)c1cccs1	22%	?	4µM*	13µM*	?
O=C(COc1ccccc1)NCC(c1cccs1)S(=O)(=O)c1ccc(Cl)cc1 (stereo unspecified)	-24%	14µM*	10µM*	-11%	18µM*
CCCCOc1ccc2c(c1)C(=O)c1cc(O)ccc1-2	-13%	45µM*	32µM*	35µM*	28µM*
O=C(C[C@@H]1C[C@H]2c3cc(NC(=O)Nc4ccccc4F)ccc3O[C@H]2[C@H](CO)O1)NCC(F)(F)F	8%	nt	nt	nt	nt
O=C(CNc1ccc(Br)cc1)c1ccc(Br)s1	-13%	-11%	40µM*	?	-16%
O=C(Cn1nnc2ccccc2c1=O)Nc1ccc2c(c1)CCC2	17%	7%	22%[59 µM]	1%	-14%
C=CCc1cccc2cc(C(=O)N3CCOCC3)c(=O)oc12	8%	27%	-47%	5%	-13%
CCCCN1C(=O)C(=O)NC[C@@H]1C(C)CC (stereo partly specified)	2%	28%	45%[12.7 µM]	-10%	-16%
O=C(NCCC1CCCCN1S(=O)(=O)c1ccccc1)C(=O)NCc1ccco1 (stereo unspecified)	0%	-29%	?	?	-18%
CC(C)(C)OC(=O)N/N=C/c1cccn1-c1ccc([N+](=O)[O-])cc1	1%	?	8.9µM*	?	?
Cc1csc(=O)n1CCC(=O)OCC(=O)NNC(=O)c1ccccc1	0%	16%	56µM*	-4%	3%
COc1cc(C2N3CC4(C)CN2CC(C)(C3)C4)ccc1O (stereo unspecified)	22%	32%	-3%[12.7 µM]	2%	-9%
CC(=O)N1CCc2c(sc(NC(=O)c3cccc(N4C(=O)CCC4=O)c3)c2C(N)=O)C1	5%	26%	45µM*	-27%	0%
O=C(O)CC(NS(=O)(=O)c1ccc(Br)cc1)c1ccco1 (stereo unspecified)	2%	16%	79µM*	0%	-11%
SMILES	GLS inhibitor	HP1b binding inh	G9a inh	BAZ2B inh	JMJD2A Tudor inh
COc1cccc(-c2noc(Cn3nc(C)c([N+](=O)[O-])c3C)n2)c1	-9%	-12%	40µM*	0%	-12%
CN1CCN(CC(=O)NN(Cc2ccccc2)c2ccccc2)CC1	1%	?	nt	-2%	7.9µM*
Cc1ccc(Cl)cc1N1CCN(S(=O)(=O)c2ccc3c(c2)CC(=O)N3C)CC1	-5%	47%	-27%[59 µM]	-16%	-7%
CCOc1cc(C=NNC(=O)N(c2ccccc2)c2ccccc2)ccc1O	42%	nt	nt	nt	nt
O=C(C1CCC(CNS(=O)(=O)c2cccc3nsnc23)CC1)N1CC=C(c2ccccc2)CC1 (stereo unspecified)	-5%	16%	89µM*	17%	-28%
Cc1nc2ccccc2c(=O)n1/N=C/c1ccc(O)cc1	?	12%	15%[59 µM]	-5%	-7%
O=C(Nc1c2c(nn1-c1cccc(Cl)c1)CS(=O)(=O)C2)C1CC1	0%	15%	-27%	-4%	-10%
COc1ccccc1NS(=O)(=O)c1ccc(C(=O)OCC(=O)NCc2ccco2)cc1	6%	22%	50µM*	50µM*	-12%
CCN(CC)S(=O)(=O)c1ccc(/C=C/C(=O)OCC(=O)NCc2cccs2)cc1	-2%	29%	-10%[59 µM]	2%	-17%
Cc1cc[n+](-c2[nH]c(=O)sc2/C=N/NC([S-])=Nc2ccccc2)cc1C	28%	?	32µM*	?	?
S=C(NCc1ccco1)Nc1ccc(Cl)cn1	-6%	10%	8.9µM*	?	-33%
CC(=O)Nc1cccc(-c2csc(Nc3ccccn3)n2)c1	-1%	6%	16%[0.0925 µM]	-11%	?
Cc1cc(=O)[nH]c(SCC(=O)Nc2ccc(C(=O)O)cc2)n1	-3%	30%	-1%	?	-7%
Cc1cc(C)nc(SCC(=O)c2ccc(C)c(C)c2)n1	7%	49%	37%	-4%	14%
COc1cc(/C=C2\SC(=S)N(NC(=O)c3ccncc3)C2=O)ccc1O	11%	-27%	45µM*	?	-9%
CN[C@@H]1[C@H](O[C@H]2[C@H](O[C@H]3[C@H](O)[C@@H](O)[C@H](N=C(N)N)[C@@H](O)[C@@H]3N=C(N)N)O[C@@H](C)[C@]2(O)C=O)O[C@@H](CO)[C@H](O)[C@H]1O	0%	nt	18µM*	nt	nt
O=C(N/C=C/c1ccco1)NCc1ccccc1	-14%	-12%	25µM*	45µM*	79µM*
COc1ccc(N2CCN(C(=O)CN(C)S(=O)(=O)c3cccs3)CC2)cc1	2%	13%	50µM*!	-5%	-12%
Cc1cc(C(=O)OCC(=O)c2cccc([N+](=O)[O-])c2)c2ccccc2n1	-1%	29%	-3%[59 µM]	-29%	1%
CN(C(=O)C1CCCO1)c1nnc(-c2cnccn2)s1 (stereo unspecified)	3%	45%	-7%	-3%	-4%
NC(=O)CC(NC(=O)c1ccccc1)c1ccc(N2CCc3ccccc3C2)c([N+](=O)[O-])c1 (stereo unspecified)	1%	25%	nt	?	?
O=C(NCc1ccco1)c1cnn2c1NC(c1ccc(Br)cc1)CC2C(F)(F)F (stereo unspecified)	?	?	50µM*	?	?
CCN(CC)c1ccc(NC(=O)CCS(=O)(=O)c2cccc3nsnc23)c(C)c1	-16%	?	40µM*	?	56µM*
C=CCc1cccc2cc(C(=O)Nc3ccc(S(=O)(=O)Nc4nnc(CC)s4)cc3)c(=O)oc12	-17%	28µM*	?	22µM*	28µM*
